# Reference: PubChem BioAssay (NCATS)
# Values joined by “and” are separate entries in the source; they are usually repeats but may differ in a detail not shown here. Equal entries are not always repeated. Inconclusive results are not listed. A number with no mark means an inactive call. Active and inactive are the calls of the source. Calls come from the whole dose curve; as a rule, active = well fitted curve in the direction sought with a large enough effect; inconclusive = small, poorly fitted or top-dose-only effect, or another doubt; inactive = no such curve, though single readings can be large; an effect the other way counts as inactive or inconclusive.
# How the values were obtained:
# [1] = Viability qHTS for spleen associated tyrosine kinase inhibitor (SYKi) naive MV4-11 cells (AID 1963823); details: MV4-11 AML viability, CellTiter-Glo luminescence, 72 h; series mostly up to 45 µM; note: nearly all actives have a fitted effect of over 40% in size
# Summary of the method: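 Luminescence from CellTiter-Glo, developed 10 min at room temperature, gave viability of MV4-11 cells never exposed to SYK inhibitor. Cells (500/well) had been incubated with compounds for 72 hr under standard culture conditions.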
# [2] = Viability qHTS for spleen associated tyrosine kinase inhibitor (SYKi) drug resistant MV4-11 cells (AID 1963824); details: SYKi-resistant MV4-11 viability, CellTiter-Glo, 72 h; series mostly up to 45 µM; note: nearly all actives have a fitted effect of over 35% in size
# Summary of the method: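 SYK-inhibitor-resistant MV4-11 AML cells were seeded at 500 per well onto compound and cultured 72 hours (37 °C, 5% CO2). CellTiter-Glo was then added, and after 10 min at room temperature, luminescence gave viability.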
# [3] = Cellular viability qHTS for adrenocortical cancer (ACC) cell line SW-13 (AID 1963989); details: SW-13 ACC cells viability, CellTiter-Glo, 48 h; activity (max response): stronger effect = lower value; note: nearly all actives have a fitted effect of over 65% in size;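 for activity (max response): cells grown in serum-free medium with ITS supplement; % is set by controls: 0 for no effect and ±100 for the full control effect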
# Summary of the method: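 Here, serum-free SW-13 cultures were dosed up to 46 uM. Following 48 h, ATP-dependent luminescence (CellTiter-Glo) reported viable cells, and logistic modeling produced IC50 values.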
# [4] = Cellular viability qHTS for adrenocortical cancer (ACC) cell line NCI-H295R (AID 1963990); details: CellTiter-Glo ATP luminescence, 48 h; series mostly up to 46.1 µM; note: nearly all actives have a fitted effect of over 60% in size
# Summary of the method: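 Viability of NCI-H295R after 48 h of treatment (final up to 46 uM) measured through cellular ATP luminescence.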
# Potency is the fitted concentration of half-maximal effect.
Compound,Potency [1],Potency [2],Potency [3],Potency [4],activity (max response) [3]
COC1CCC(N2C(=O)CNc3ncc(-c4ccc(C(C)(C)O)nc4)nc32)CC1 (configuration not stated),5.25 µM (active),4170 nM (active),15.8 µM (active),15.8 µM (active),–
Cn1ncc(Cl)c1-c1cc(C(=O)N[C@H](CN)Cc2ccc(F)c(F)c2)sc1Cl,9.2 µM (active) and 5.9 µM (active),11.6 µM (active) and 4.68 µM (active),8.91 µM (active),3.16 µM (active),–
CSc1ccc(C(=O)c2[nH]c(=O)[nH]c2C)cc1,inactive,inactive,–,inactive,15.3%
COc1ccc(-c2oc3ncnc(N)c3c2-c2ccc(NC(=O)Nc3cc(C(F)(F)F)ccc3F)cc2)cc1,41.1 nM (active) and 66.1 nM (active),103 nM (active) and 166 nM (active),–,inactive,0.756%
CN(C)C/C=C/C(=O)Nc1cccc(C(=O)Nc2cccc(Nc3ncc(Cl)c(-c4c[nH]c5ccccc45)n3)c2)c1,inactive,3.7 nM (active),0.316 µM (active),1.12 µM (active),–
CC(C)(O)c1coc(S(=O)(=O)NC(=O)Nc2c3c(cc4c2CCC4)CCC3)c1,inactive,inactive,–,inactive,5.8%
C=CC(=O)N1CCC[C@@H](n2nc(-c3ccc(Oc4ccccc4)cc3)c3c(N)ncnc32)C1,1.64 µM (active) and 662 nM (active),1.3 µM (active) and 1.18 µM (active),–,inactive,5.79%
CCO[C@@H]1OC(=O)C[C@@H]1NC(=O)[C@@H]1CCCN2C(=O)CC[C@H](NC(=O)c3nccc4ccccc34)C(=O)N12,inactive,inactive,–,inactive,-8.71%
NC(CC1c2ccccc2Oc2ccccc21)(C(=O)O)C1CC1C(=O)O (configuration not stated),inactive,inactive,–,inactive,1.03%
CC1c2cccc(O)c2C(O)=C2C(=O)C3(O)C(O)=C(C(N)=O)C(=O)C(N(C)C)C3C(O)C21 (configuration not stated),20.9 µM (active),11800 nM (active),–,inactive,8.67%
C#CC[C@H](c1nc2cc(Cl)ccc2c(=O)n1Nc1ccccc1)N(CCCN)C(=O)c1cccc(Cl)c1F,0.164 µM (active),206 nM (active),0.251 µM (active),3.55 µM (active),–
CNC1(C)C2CCC(C2)C1(C)C (configuration not stated),inactive,inactive,–,inactive,-10.9%
C[C@]12C=CC(=O)C=C1[C@@H](F)C[C@@H]1[C@@H]2[C@@H](O)C[C@@]2(C)[C@H]1CC[C@]2(O)C(=O)CO,inactive,inactive,–,inactive,7.4%
Brc1c(NC2=NCCN2)ccc2nccnc12,inactive,inactive,–,inactive,-5.06%
Cc1ccc(S(=O)(=O)Cc2nc(-c3ccc(C(=O)NCc4cccnc4)cc3)oc2C)cc1,0.0118 µM (active),10.5 nM (active),0.199 µM (active),0.0501 µM (active),–
Cn1cc[nH]c1=S,inactive,inactive,–,inactive,12%
CCCCOC(=O)CC(CC(=O)OCCCC)(OC(C)=O)C(=O)OCCCC,inactive,inactive,–,inactive,12.7%
O=C1Nc2nc(-c3c(O)cccc3OCC3CC3)cc([C@@H]3CCCNC3)c2CO1,2.91 µM (active),4.11 µM (active) and 5.25 µM (active),22.4 µM (active),17.8 µM (active),–
COc1cccc(OCCCN)c1-c1cc(Nc2cnc(C#N)cn2)n[nH]1,14.6 nM (active) and 5.9 nM (active),11.6 nM (active),–,inactive,-3.44%
CCNC(=O)Nc1ncc(-c2cc(-c3c(C)cc(OC)cc3C)nc(-c3cnccn3)n2)s1,inactive,inactive,–,inactive,-7.82%
Nc1ncnc(Nc2ccc(OCc3ccccc3)c(Cl)c2)c1/C=N/OCCN1CCOCC1,8.33 µM (active),7420 nM (active),17.8 µM (active),15.8 µM (active),–
Cc1c(NC(=O)OCC2COCCN2)cn2ncnc(Nc3ccc4c(cnn4Cc4cccc(F)c4)c3)c12 (configuration not stated),4.61 µM (active) and 16.6 µM (active),5.8 µM (active) and 16.6 µM (active),22.4 µM (active),31.6 µM (active),–
CC(C)NCC(O)COc1cccc2[nH]ccc12 (configuration not stated),inactive,inactive,–,inactive,-13.8%
